# Measurements as given in PubChem BioAssay AID425 (Sanford-Burnham Center for Chemical Genomics, 2006).
# Several values for one entry are separate records, joined by “and”; a condition that tells them apart may be missing. Equal entries are not always repeated. The whole screen tested about 110,000 compounds, of which about 190 (0.17%) were called active. Cut-off read from the data, not from the text of the source: active = inhibition above about 50%; inactive = the rest. What follows is part of a selection rich in actives, with near analogues and random picks from the rest. Results with a measured potency or affinity are listed apart.
# Biological target: Dual specificity protein phosphatase 6 (Rattus norvegicus) (UniProt Q64346)
# Experiment: MKP-3 phosphatase inhibitors, primary screen, biochemical, rat enzyme, in vitro (AID 425);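 note: plate controls were vehicle for no effect and reference inhibitor for full effect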
# Conditions: recombinant MKP-3 phosphatase activity, fluorescence; at 20 µM; stronger effect = higher value
# Chain of Dual specificity protein phosphatase 6 (Rattus norvegicus) (Q64346 whole entry, looked up): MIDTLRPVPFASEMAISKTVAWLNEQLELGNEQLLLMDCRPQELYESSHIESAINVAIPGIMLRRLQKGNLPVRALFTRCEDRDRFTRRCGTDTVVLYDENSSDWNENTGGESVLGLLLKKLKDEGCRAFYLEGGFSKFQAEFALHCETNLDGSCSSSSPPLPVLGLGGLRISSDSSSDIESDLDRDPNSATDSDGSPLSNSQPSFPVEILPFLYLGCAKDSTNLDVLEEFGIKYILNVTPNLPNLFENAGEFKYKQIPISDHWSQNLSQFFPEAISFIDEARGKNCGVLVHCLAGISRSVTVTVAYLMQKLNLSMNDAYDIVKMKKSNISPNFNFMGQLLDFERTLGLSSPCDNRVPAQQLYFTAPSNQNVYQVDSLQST
row,SMILES,inhibition
1,CCOc1ccc(N2C(=O)NC(=O)/C(=C\c3ccc(I)o3)C2=O)cc1,5.3% (inactive)
2,CC(=O)Nc1ccc(S(=O)(=O)/N=C2\C=CC(=O)c3ccccc32)cc1,111% (active)
3,CC1(C)CC(=O)C2=C(C1)OC1=C(C(=O)CC(C)(C)C1)C2c1ccc(-c2nnc(N)s2)cc1,5.6% (inactive)
4,CN(C)c1ccc(C=Nc2ccc(N(C)C)cc2)cc1,-3.9% (inactive)
5,CCCC(C)NS(=O)(=O)c1ccc(C)cc1 (stereo not given),-0.1% (inactive)
6,Cc1cccc2cc(=O)[nH]c(C)c12,13.2% (inactive)
7,Cc1ccc(-c2[nH]n3c(=O)cc(-c4ccc([N+](=O)[O-])cc4)nc3c2C)cc1,-3.9% (inactive)
8,Cc1ccccc1S(=O)(=O)N=C1C=CC(=O)C(Cl)=C1,3.1% (inactive)
9,Cc1ccsc1C=Nc1ccc(O)cc1,-7% (inactive)
10,CC(C)(C)c1cnnn1-c1ccc(NC(=O)c2ccc3c(c2)OCO3)cc1,-6.9% (inactive)
11,O=C1NC(=S)S/C1=C\c1ccccc1[N+](=O)[O-],122% (active)
12,O=C1/C(=C\c2cc3c(cc2[N+](=O)[O-])OCO3)SC(=S)N1c1ccccc1,5.2% (inactive)
13,COC(=O)c1ccc(Nc2ncnc3c2cnn3-c2cccc(C)c2)cc1,-5% (inactive)
14,O=C(O)C1Nc2ccc([N+](=O)[O-])cc2C2C=CCC12 (stereo not given),63.7% (active)
15,Cc1ccc(S(=O)(=O)/N=C2/C=C(Cl)C(=O)c3ccccc32)cc1,52.7% (active)
16,COc1cc(/C=C2\SC(=Nc3ccc(C)c(Cl)c3)NC2=O)ccc1O,3.3% (inactive)
17,O=C1NC(=S)N/C1=C/c1cc2c(cc1[N+](=O)[O-])OCO2,64.9% (active)
18,Cc1cc(NC(=O)c2nn3c(c2Cl)NC(c2ccc(Br)cc2)CC3C(F)(F)F)no1 (stereo not given),-0.7% (inactive)
19,CC(C)Cn1c(=S)[nH]c2sc3c(c2c1=O)CC(C)(C)OC3,3.9% (inactive)
20,Cc1cccc(Nc2nc3c(s2)CCCC3)c1,95.3% (active)
21,O=C(Nc1cccc2c1CCCC2)c1ccc(Br)cc1,2.6% (inactive)
22,Cc1cc(=O)n2[nH]c(C)c(-c3ccc(Cl)cc3)c2n1,-8.5% (inactive)
23,O=C1C(Cl)=CC(=NS(=O)(=O)c2ccc(Cl)cc2)c2ccccc21,95.7% (active)
24,Cc1ccc(S(=O)(=O)NCC(C)NS(=O)(=O)c2ccc(C)cc2)cc1 (stereo not given),69.6% (active)
25,O=C1C(Cl)=C/C(=N\S(=O)(=O)c2ccc(Cl)cc2)C(Cl)=C1Cl,-1% (inactive)

row,SMILES,inhibition
1,COc1ccc(C2NC(=O)NC(C)=C2C(=O)Nc2ccccc2C)cc1OC (stereo not given),-0.4% (inactive)
2,CC1(C)OC(=O)C(=Cc2ccc(-c3ccc(Cl)cc3Cl)o2)C(=O)O1,7.8% (inactive)
3,O=C1C=CC(=NS(=O)(=O)c2ccccc2)c2ccccc21,68.4% (active)
4,O=C(CSc1ccccn1)N/N=C\c1c[nH]c2ccccc12,-0.6% (inactive)
5,Cc1cc(C)c2nc3s/c(=C\c4ccc(-c5ccc(Cl)c(C(=O)O)c5)o4)c(=O)n3c2c1,19.9% (inactive)
6,FC(F)(F)c1ccc2nnc(-c3cccc(Cl)c3Cl)n2c1,5.1% (inactive)
7,O=C(NCCN1CCOCC1)c1cnn2c(C(F)(F)F)cc(-c3ccc(Br)cc3)nc12,-0.4% (inactive)
8,NC(=O)C1CCN(C(=O)CN2CCCc3ccccc32)CC1,1.6% (inactive)
9,COc1ccc(CNS(=O)(=O)c2ccc([N+](=O)[O-])cc2)cc1,-4% (inactive)
10,Cc1c(CCC(=O)O)c(=O)oc2cc3occ(-c4ccc(F)cc4)c3cc12,8.5% (inactive)
11,O=C1c2ccccc2-c2onc3ccc(Sc4ccccc4)c1c23,7.7% (inactive)
12,O=C(Cc1ccccc1)Nc1cc(C(=O)O)cc(C(=O)O)c1,0.2% (inactive)
13,CC(C)N(Cc1nc(-c2ccccc2)no1)C(=O)Cc1ccccc1,-1.5% (inactive)
14,N#Cc1c(N2CCCCC2)nc(N2CCCCC2)c2c1CCN(Cc1ccccc1)C2,3.8% (inactive)
15,CSCCNS(=O)(=O)c1ccc(NC(C)=O)cc1,1.1% (inactive)
16,Cc1ccc(-c2nc(-c3cc4cc([N+](=O)[O-])c(O)cc4oc3=O)cs2)cc1,-1.3% (inactive)
17,Cc1cc2nc3s/c(=C/c4ccc(-c5ccc(Cl)cc5)o4)c(=O)n3c2cc1C,0.8% (inactive)
18,O=S(=O)(O)c1cccc2c(N=Cc3cc(Cl)cc(Cl)c3O)cccc12,0.7% (inactive)
19,Cc1cc(C)n(C(=O)CNC(=O)c2ccco2)n1,1.1% (inactive) and -4% (inactive)
20,CN(C)S(=O)(=O)c1cc(C(=O)NCC2CCCO2)c(Cl)cc1Cl (stereo not given),-1.6% (inactive)
21,CCc1c(C)nc2c(OC)cccc2c1Cl,2.1% (inactive)
22,CCn1cc(C(C)NC(=O)COc2ccc(Cl)cc2C)c(C)n1 (stereo not given),-4% (inactive)
23,Cc1ccc(S(=O)(=O)Nc2cc(C)c(O)c(Sc3ncn[nH]3)c2)cc1,4.4% (inactive)
24,Oc1ccc(N=Cc2cc(Br)cc(Br)c2O)cc1,9.6% (inactive)
25,COc1ccc(C2NC(=S)NC(C)=C2C(=O)Nc2ccccc2)c(OC)c1 (stereo not given),1.7% (inactive)

row,SMILES,inhibition
1,CCOc1ccc(N2C(=O)/C(=C/c3ccc(I)o3)C(=O)NC2=S)cc1,107% (active)
2,O=C1NC(=S)N/C1=C\c1ccc(-c2cccc([N+](=O)[O-])c2)o1,0.1% (inactive)
3,O=C(O)/C=C/c1ccc(-c2ccc(Cl)c(Cl)c2)o1,-3.2% (inactive)
4,O=C1NC(=S)N(c2ccccc2F)C(=O)/C1=C/c1ccc(OCc2cccc(C(=O)O)c2)cc1,68.5% (active)
5,Cc1c(Cl)cccc1N=C1NC(=O)/C(=C/c2ccc(O)c([N+](=O)[O-])c2)S1,18.5% (inactive)
6,Cc1cc(N2CCCC(C(=O)Nc3ccc4c(c3)CCC4)C2)n2ncnc2n1 (stereo not given),-8.9% (inactive)
7,Cc1ccccc1NC(=O)C(C)NC(=O)C12CC3CC(CC(C3)C1)C2 (stereo not given),1.2% (inactive)
8,CCOC(=O)C1(C)NC(c2cc(OC)c(OC)c(OC)c2)C2C(=O)N(CC)C(=O)C21 (stereo not given),4.9% (inactive)
9,CCCOc1ccc(C2/C(=C(/O)c3ccccc3)C(=O)C(=O)N2CCCN(C)C)cc1OC (stereo not given),-0.5% (inactive)
10,Cc1ccc(-n2ncc(C(=O)N3CCc4ccccc4C3)c2NC(=O)c2ccco2)cc1C,-7.8% (inactive)
11,CC1=CC(=O)C=C/C1=N\OS(=O)(=O)c1ccccc1,8.7% (inactive)
12,O=C(CN1CCN(Cc2ccccc2Cl)C1=O)NC1CCCCCCC1,-3.3% (inactive)
13,Cc1cc(Cl)c2cc(C(=O)O)ccc2n1,3.5% (inactive)
14,Cn1cccc1/C=C1/C(=O)NC(=S)N(c2cccc(Cl)c2)C1=O,60.6% (active)
15,CN=CC1=C(O)c2ccccc2C1=O,-0.6% (inactive)
16,O=C1NN(c2ccccc2)C(=O)/C1=C/c1ccc(-c2ccccc2[N+](=O)[O-])o1,16% (inactive)
17,N#CC1=C(N)N(c2ccccc2)C(c2ccco2)C1(C#N)C#N (stereo not given),-9.8% (inactive)
18,O=[N+]([O-])c1ccc(C2Nc3c(I)cccc3C3C=CCC32)cc1 (stereo not given),4.4% (inactive)
19,O=C1/C(=C\c2cccs2)CC2CC1C/C(=C/c1cccs1)C2=O,1.2% (inactive)
20,O=[N+]([O-])c1ccc(C2Nc3c(cccc3[N+](=O)[O-])C3C=CCC32)cc1 (stereo not given),5.4% (inactive)
21,CC1=CC(=O)C=C/C1=N/OC1=C(O/N=C2/C=CC(=O)C=C2C)C(=O)c2ccccc2C1=O,66% (active)
22,O=C1NC(=O)/C(=C/c2ccccc2[N+](=O)[O-])S1,79.4% (active)
23,O=c1/c(=C/c2ccc(-c3ccccc3[N+](=O)[O-])o2)sc2nc3cc(Br)cnc3n12,0.3% (inactive)
24,Cc1cccc(-c2nnc(SCc3nc4ccccc4[nH]3)n2Cc2ccco2)c1,-6.8% (inactive)
25,CCN(CC)c1ccc(/C=C2/SC(=O)N(CNc3ccc(OC)c(Cl)c3)C2=O)cc1,2.6% (inactive)

row,SMILES,inhibition
1,CC(C)(C)C1=CC(N)=C(C(C)(C)C)C(=O)C1=O,86.4% (active)
2,CCNC(=S)Nc1ccccc1Cl,-1.1% (inactive)
3,CC(=O)c1ccc(NC2=C(Cl)C(=O)c3ccccc3C2=O)cc1,-8.2% (inactive)
4,Cc1ccc(S(=O)(=O)/N=C2\C=C(n3cnc4ccccc43)C(=O)c3ccccc32)cc1,36.8% (inactive)
5,Cc1ccc(OCC(=O)N/N=C\c2ccc(-c3ccc([N+](=O)[O-])cc3)o2)cc1,-0.5% (inactive)
6,CCN(CC)CC(=O)Nc1c(Br)ccc2c1OCO2,-11.8% (inactive)
7,O=C1/C(=C/c2cccc3ccccc23)SC(=S)N1Cc1ccco1,1.1% (inactive)
8,COc1ccc(C(=O)NC(=S)Nc2ccc(I)cc2)cc1,1.2% (inactive)
9,COc1ccc(S(=O)(=O)Nc2cc(C)c(O)c(S(=O)(=O)c3ccccc3)c2)cc1,-2.6% (inactive)
10,Cc1nc(SCC(=O)Nc2ccc(F)cc2)c2oc3ccccc3c2n1,-2.1% (inactive)
11,CSc1nc(NCCOCCO)c2sc3nc(-c4ccco4)c4c(c3c2n1)CCC4,-0.3% (inactive)
12,O=C(O)c1cccc(N2C(=O)c3ccc(Br)cc3C2=O)c1,0.9% (inactive)
13,Brc1cccc(CN2CCN(C3CCN(Cc4ccccc4)CC3)CC2)c1,3.4% (inactive)
14,O=C(Nc1cccc(-c2nc3ccccc3[nH]2)c1)c1ccco1,3.5% (inactive)
15,CC(=O)O[C@@]12CO[C@@H]1C[C@H](O)[C@@]1(C)C(=O)[C@H](O)C3=C(C)[C@@H](OC(=O)[C@H](O)[C@@H](NC(=O)OC(C)(C)C)c4ccccc4)C[C@](O)([C@@H](OC(=O)c4ccccc4)[C@H]21)C3(C)C,-0.3% (inactive)
16,O=C(Nc1ccc(C(=O)N2CCOCC2)cc1)Nc1cccc2ccccc12,2% (inactive)
17,O=C(c1ccc(N2CCN(C(=O)c3ccccc3F)CC2)cc1)c1cccc(F)c1,4.1% (inactive)
18,O=C(O)c1cc(S(=O)(=O)O)ccc1O,-4.1% (inactive)
19,COc1ccccc1/C=C1\SC(=S)N(NC(=O)Cc2ccccc2)C1=O,2.2% (inactive)
20,Cc1ccc(S(=O)(=O)N(C)CCCC(=O)N2CCN(C=O)CC2)cc1,-5.2% (inactive)
21,O=C(CSCc1cnn(-c2ccccc2)c1-n1cccc1)NCc1cccs1,-0.1% (inactive)
22,N#Cc1c(N)nc2c(c1-c1ccc3c(c1)OCO3)CCCCC2,-0.9% (inactive)
23,COc1ccc(NC(=O)/C(=C\c2ccco2)NC(=O)c2ccco2)cc1,4.4% (inactive)
24,CCOC(=O)c1ccc(NC(=O)COc2ccc(Cl)cc2C)cc1,2.5% (inactive)
25,COc1ccccc1N1C(=O)C(=Cc2cccn2C)C(=O)NC1=S,93.6% (active)
